Where “and” joins values, the source holds several entries; their conditions need not be identical. Equal values may be shown once. Compounds without any hit were thinned out: in the full panel of roughly 83,000, 20% have a hit.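 Growth was measured after 48 h exposure to one concentration of compound in 96-well plates. Values under 10 count as active.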 Calls of active or inactive are those of the source.
Legend:
Test in all cases: NCI-60 one-dose screen, 48 h (100 = growth as untreated, 0 = no growth, -100 = all killed)
HCT-15 colon = test system: HCT-15 colon
HT29 colon = test system: HT29 colon
SNB-75 CNS = test system: SNB-75 CNS
SNB-19 CNS = test system: SNB-19 CNS
U251 CNS = test system: U251 CNS
PC-3 prostate = test system: PC-3 prostate
SK-MEL-5 melanoma = test system: SK-MEL-5 melanoma
UACC-62 melanoma = test system: UACC-62 melanoma
LOX IMVI melanoma = test system: LOX IMVI melanoma
SK-MEL-28 melanoma = test system: SK-MEL-28 melanoma
SK-MEL-2 melanoma = test system: SK-MEL-2 melanoma
EKVX NSCLC = test system: EKVX NSCLC
SN12C renal = test system: SN12C renal
UO-31 renal = test system: UO-31 renal
TK-10 renal = test system: TK-10 renal
ACHN renal = details: 10 µM unless noted
A498 renal = test system: A498 renal
CCRF-CEM leukemia = test system: CCRF-CEM leukemia
MOLT-4 leukemia = test system: MOLT-4 leukemia
CAKI-1 renal = details: 10 µM unless noted

Measured: growth

CC#C[C@]1(O)CC[C@H]2[C@@H]3CCC4=CC(=O)CCC4=C3[C@@H](c3ccc4c(c3)OCO4)C[C@@]21C
active: HCT-15 colon; 100 µM -13.9% | HT29 colon; 100 µM -19.2% | SNB-75 CNS; 100 µM -6.95% | SNB-19 CNS; 100 µM 4.26% | U251 CNS; 100 µM -49.5% | PC-3 prostate; 100 µM 0.372% | SK-MEL-5 melanoma; 100 µM -80.3% | UACC-62 melanoma; 100 µM -50.1% | LOX IMVI melanoma; 100 µM -89.6% | SK-MEL-28 melanoma; 100 µM -52.3% | SK-MEL-2 melanoma; 100 µM -50.8% | EKVX NSCLC; 100 µM -10.7% | SN12C renal; 100 µM -16.1% | UO-31 renal; 100 µM -42.4% | TK-10 renal; 100 µM -25.2% | A498 renal; 100 µM -59.7% | CCRF-CEM leukemia; 100 µM -11.2% | MOLT-4 leukemia; 100 µM -7.79%
inactive: HCT-15 colon; 10 µM 69.3% | HT29 colon; 10 µM 102% | SNB-75 CNS; 10 µM 58.6% | SNB-19 CNS; 10 µM 75.8% | U251 CNS; 10 µM 76.1% | PC-3 prostate; 10 µM 67.4% | SK-MEL-5 melanoma; 10 µM 83.6% | UACC-62 melanoma; 10 µM 56.6% | LOX IMVI melanoma; 10 µM 83.7% | SK-MEL-28 melanoma; 10 µM 108% | SK-MEL-2 melanoma; 10 µM 71.1% | EKVX NSCLC; 10 µM 72.4% | SN12C renal; 10 µM 91.2% | UO-31 renal; 10 µM 66.1% | TK-10 renal; 10 µM 69.9% | ACHN renal 80.4% | A498 renal; 10 µM 63% | CCRF-CEM leukemia; 10 µM 89.9% | MOLT-4 leukemia; 10 µM 69.2%

CC(=O)Nc1cccc2c1CCCC2
inactive: HCT-15 colon; 10 µM unless noted 92.8% and 96.5% | HT29 colon; 10 µM unless noted 92.8% and 85.6% | SNB-75 CNS; 10 µM unless noted 85.4% and 101% | SNB-19 CNS; 10 µM unless noted 103% and 104% | U251 CNS; 10 µM unless noted 97.7% and 95.7% | PC-3 prostate; 10 µM unless noted 87.8% and 90.2% | SK-MEL-5 melanoma; 10 µM unless noted 100% | UACC-62 melanoma; 10 µM unless noted 107% and 102% | LOX IMVI melanoma; 10 µM unless noted 97.1% and 93.6% | SK-MEL-28 melanoma; 10 µM unless noted 104% and 107% | SK-MEL-2 melanoma; 10 µM unless noted 82.6% and 75% | EKVX NSCLC; 10 µM unless noted 96.6% and 94.7% | SN12C renal; 10 µM unless noted 103% and 100% | UO-31 renal; 10 µM unless noted 88.2% and 91% | TK-10 renal; 10 µM unless noted 85.6% and 83.7% | ACHN renal 102% and 110% | CAKI-1 renal 95.1% | A498 renal; 10 µM unless noted 97.8% and 121% | CCRF-CEM leukemia; 10 µM unless noted 82.6% and 100% | MOLT-4 leukemia; 10 µM unless noted 104% and 102%

CCN(CC)CCC(CNc1c2ccc([N+](=O)[O-])cc2nc2cc(OC)c(OC)cc12)c1ccccc1 (configuration not stated)
active: HCT-15 colon; 10 µM unless noted -29.4% and -71.4% | HT29 colon; 10 µM unless noted 3.73% and -97.3% | SNB-75 CNS; 10 µM unless noted -95.7% and -97.6% | SNB-19 CNS; 10 µM unless noted -42.9% and -93.8% | U251 CNS; 10 µM unless noted -44.7% and -100% | PC-3 prostate; 10 µM unless noted -62.6% and -97.1% | SK-MEL-5 melanoma; 10 µM unless noted -81.8% and -100% | UACC-62 melanoma; 10 µM unless noted -78.6% and -100% | LOX IMVI melanoma; 10 µM unless noted -62.2% and -100% | SK-MEL-28 melanoma; 10 µM unless noted -84.8% | SK-MEL-2 melanoma; 10 µM unless noted -11.9% and -77.5% | EKVX NSCLC; 10 µM unless noted -23.6% and -87.3% | SN12C renal; 10 µM unless noted -27.1% and -91.6% | UO-31 renal; 10 µM unless noted -73.9% and -99.4% | TK-10 renal; 10 µM unless noted -4.61% and -89.9% | ACHN renal -58.9% and -76.9% | CAKI-1 renal 8.78% and -76.1% | A498 renal; 10 µM unless noted -16.9% | CCRF-CEM leukemia; 10 µM unless noted 1.82% and -50.9% | MOLT-4 leukemia; 10 µM unless noted 5.7%

CC1=C(/C=C/C(C)=C/C=C/C(C)=C/C(=O)Nc2ccc(O)cc2)C(C)(C)CCC1
active: LOX IMVI melanoma; 10 µM unless noted 2.64% | UO-31 renal; 10 µM unless noted -4.99% | MOLT-4 leukemia; 10 µM unless noted 7.55%
inactive: HCT-15 colon; 10 µM unless noted 57% | HT29 colon; 10 µM unless noted 34.6% | SNB-75 CNS; 10 µM unless noted 57.6% | SNB-19 CNS; 10 µM unless noted 80.2% | U251 CNS; 10 µM unless noted 66.8% | PC-3 prostate; 10 µM unless noted 52.2% | SK-MEL-5 melanoma; 10 µM unless noted 43.9% | UACC-62 melanoma; 10 µM unless noted 22% | SK-MEL-28 melanoma; 10 µM unless noted 61.7% | SK-MEL-2 melanoma; 10 µM unless noted 78.6% | EKVX NSCLC; 10 µM unless noted 64.7% | SN12C renal; 10 µM unless noted 39.2% | TK-10 renal; 10 µM unless noted 103% | ACHN renal 52.2% | CAKI-1 renal 47% | A498 renal; 10 µM unless noted 71.4% | CCRF-CEM leukemia; 10 µM unless noted 19.5%

Source: PubChem BioAssay (NCI)
